Screening data as filed in PubChem BioAssay.
Most compounds without a hit are left out; they make up all but 3.1% or so of the library.
NCF1 inh = p47phox/p22phox peptide binding inhibitors, primary screen, biochemical, uHTS, NADPH oxidase regulatory subunit | Neutrophil cytosol factor 1 (Homo sapiens), P14598 | fluorescence polarization, 2 h | inhibition, % at 24.7 µM | 220,000 tested, 0.53% active | AID 1274, 2008;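 active means inhibition above about 30%, limit read from the data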;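 further: 0% = p47phox with labelled peptide and 100% = labelled peptide alone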
Target sequence (P14598 whole entry, looked up): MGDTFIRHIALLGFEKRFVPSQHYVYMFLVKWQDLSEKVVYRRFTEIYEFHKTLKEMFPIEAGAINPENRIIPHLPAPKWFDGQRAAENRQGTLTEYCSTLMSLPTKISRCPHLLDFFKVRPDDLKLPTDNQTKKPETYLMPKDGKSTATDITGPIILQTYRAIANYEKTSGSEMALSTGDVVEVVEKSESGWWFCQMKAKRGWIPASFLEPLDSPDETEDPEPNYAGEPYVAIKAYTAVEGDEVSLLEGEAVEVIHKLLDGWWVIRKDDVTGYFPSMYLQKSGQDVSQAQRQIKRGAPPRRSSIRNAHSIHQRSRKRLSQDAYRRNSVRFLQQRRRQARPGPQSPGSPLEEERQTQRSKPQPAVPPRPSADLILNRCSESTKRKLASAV
Mcl1 Noxa PPI = Mcl-1/Noxa binding inhibitors, primary screen, biochemical, TR-FRET, 1536-well | Induced myeloid leukemia cell differentiation protein Mcl-1 (Homo sapiens), Q07820 | inhibition, % at 21.7 µM | 220,000 tested, 1.5% active | TR-FRET Mcl-1/Noxa peptide binding, 2 h;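 active means compounds that cut the protein-peptide binding signal by more than 50% relative to plate controls in a single-dose test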;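 further: His-tagged Mcl-1 with rhodamine Noxa BH3 peptide and terbium anti-His antibody; 0% = Mcl-1 plus Noxa peptide wells and 100% = peptide-only wells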
Mcl1-Bid inh = Mcl-1/Bid binding inhibitors, primary screen, biochemical, TR-FRET, 1536-well; Induced myeloid leukemia cell differentiation protein Mcl-1 (Homo sapiens), Q07820; TR-FRET Mcl-1/Bid-Dy647 peptide binding; inhibition, % at 21.7 µM; 220,000 tested, 0.97% active; AID 1021, 2008;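 active means compounds that cut the binding signal by more than half at the single screening dose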;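 further: His-tagged Mcl-1 with europium anti-His antibody binding Bid BH3 peptide; 0% = Mcl-1 plus peptide wells and 100% = peptide-only wells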
Bim-Mcl-1 = inhibitors of Bim peptide binding to Mcl-1, primary screen, biochemical, bead-based flow cytometry, multiplex; Induced myeloid leukemia cell differentiation protein Mcl-1 (Homo sapiens), Q07820; Bim peptide-Mcl-1 binding; 190,000 tested, 0.1% active; inhibition, % at 10 µM; in the data active means inhibition above about 40%;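 further: 0% = no compound tracer wells and 100% = peptide blocker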
14-3-3 Bad PPI = inhibitors of 14-3-3 zeta/Bad binding, primary screen, biochemical, TR-FRET, bovine 14-3-3 zeta. 14-3-3 protein zeta/delta (Bos taurus), P63103. TR-FRET 14-3-3zeta/Dy647-pBad peptide displacement, 1 h. inhibition, % at 21.7 µM. 220,000 tested, 0.71% active;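 active means inhibition above about 70%, limit read from the data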;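 further: 0% = full 14-3-3 plus peptide FRET controls and 100% = background without 14-3-3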
* marks the source's active call; other numbers are inactive results; · = not tested or not shown; [ ] = dose if it differs, or a comment.

SMILES	NCF1 inh	Mcl1 Noxa PPI	Mcl1-Bid inh	Bim-Mcl-1	14-3-3 Bad PPI
O=C(COC(=O)/C=C/C(=O)OCC(=O)Nc1ccccc1F)Nc1ccccc1F	-11	16	1	·	-5
COC(=O)CCCCCN1C(=O)/C(=C\c2ccncc2)SC1=S	6	1	-23	·	-8
COc1cc(/C=C2/C(=O)NN(c3ccc(Cl)cc3)C2=O)ccc1OC(=O)c1ccco1	-3	62*	-4	3	-28
Cc1cc(C(=O)COC(=O)c2ccccc2Br)c(C)n1CC1CCCO1 (stereo not drawn)	-20	6	-52	·	-1
O=S(=O)(Nc1ncccn1)c1ccc(NC(=S)Nc2cccc(Cl)c2)cc1	-4	14	-32	·	-2
CC(C)CC(NC(N)=O)C(=O)Nc1ccc(Oc2ccccc2)cc1 (stereo not drawn)	3	1	-27	0	-10
CCc1nc(N2CCCCC2)c2oc3ccccc3c2n1	-24	3	-11	3	38
CC(=O)Nc1nc(C)c(Oc2ccc(C)cc2)c(=O)[nH]1	-2	-22	-10	·	0
CCN(CC)c1ccc(CNc2nc3ccccc3n2CCN2CCCCC2)cc1	2	42	-29	3	-5
O=C(OCc1c(Cl)cccc1Cl)c1ccncc1	-8	2	-1	-4	12
O=[N+]([O-])c1ccc(O)c(/C=N/Nc2nn[nH]n2)c1	-4	2	-78	3	-16
COc1ccc(S(=O)(=O)N2CCC(C(=O)NCCc3ccc4c(c3)OCO4)CC2)cc1	42*	-6	-9	-1	-5
Cc1ccc(OCc2ccc(C(=O)Nc3nc4ccccc4n3Cc3ccccc3)o2)c([N+](=O)[O-])c1	32*	28	68*	-2	16
Cc1ccc(CN2C(=O)N/C(=C\c3cccn3-c3cccc(C(=O)O)c3)C2=O)cc1	-22	41	-37	-1	16
Cc1ccc(-c2nn3c(C)nnc3s2)cc1NC(=O)c1ccc(-c2ccc(Cl)cc2Cl)o1	-91	-37	18	-34	86*[fluorescence artefact?]
CCc1nn2c(NCCOC)cc(C)nc2c1-c1ccc(F)cc1	-8	-9	-16	-1	-2
CNCc1ccccc1OCc1ccccc1F	-7	74*	-3	3	-8
C/C(Cn1nc([N+](=O)[O-])cc1C)=N\NC(=O)COc1c(Cl)cc(Cl)cc1Cl	3	10	0	-3	11
N#Cc1c(NC(=O)c2ccccc2Cl)n(Cc2ccccc2)c2nc3ccccc3nc12	-22	70*	41	2	18
COc1ccc(COc2ccsc2C(=O)Nc2ccc(Cl)c(Cl)c2)cc1	-12	1	-11	-3	21
CN(C)CCCN(C(=O)c1ccc2c(c1)CCCC2)c1nc2c(F)cccc2s1	8	56*	-10	-5	-9
CCc1ccc(Nc2nnc(SCC(=O)Nc3cccnc3Cl)s2)cc1	-17	17	14	0	-3
O=C(O)c1ccc(-c2ccc(/C=N/Nc3ccc([N+](=O)[O-])cc3)o2)cc1	-40	62*	-49	·	-3
CCCCN(C)C(=O)C1CCN(C/C(C)=C/c2ccccc2)CC1	-11	10	20	0	46
CC1CCN(CCCn2c(=S)[nH]c3c(sc4ccccc43)c2=O)CC1	-7	59*	-80	-3	-11
SMILES	NCF1 inh	Mcl1 Noxa PPI	Mcl1-Bid inh	Bim-Mcl-1	14-3-3 Bad PPI
CC1=NNC(=O)C1CC(=O)N/N=C(\C)c1ccco1 (stereo not drawn)	-2	112*	-51	0	-8
O=C(O)CCN1C(=O)/C(=C\c2ccc(-c3nc4ccccc4s3)o2)SC1=S	-104	102*	95*	25	17
COc1cc(C2Nc3cccc4cccc(c34)N2)ccc1OC(C)=O	-12	69*	-1	12	-5
O=C(C(c1ccccc1)c1ccccc1)N1CCN(Cc2ccco2)CC1	4	25	47	-3	71*
O=C(C[n+]1ccc(/C=N/O)cc1)N1CCCCC1	-10	13	-42	·	-3
CN(C1=NC(=O)CS1)c1ccc(O)cc1	-16	-6	97*	·	2
CNc1oc(-c2ccc(Cl)cc2)nc1P(=O)(c1ccccc1)c1ccccc1	-27	24	-50	0	-7
CCCCCc1cc(=O)oc2c(C(CCN3CCCC(C)C3)c3ccc4c(c3)OCO4)c(OC)cc(OC)c12 (stereo not drawn)	33*	7	-60	·	8
CS(=O)(=O)c1ccc(C(=O)NCCN2C(=O)S/C(=C\c3cccnc3)C2=O)cc1[N+](=O)[O-]	4	81*	24	0	32
C=CCN1C=C/C(=C\C=C(C#N)C#N)c2ccccc21	83*	22	-43	5	-10
Cc1ccc2nsnc2c1S(=O)(=O)NCCc1c(C)[nH]c2ccc(F)cc12	-313	8	55*	0	5
Cc1ccc(S(=O)(=O)/N=C2/C=C(Sc3ncn[nH]3)C(=O)c3ccccc32)cc1	53*	98*	65*	-7	88*[fluorescence artefact?]
CC(=O)Nc1cccc(C(=O)/C=C/c2ccc(F)cc2)c1	-8	-1	-5	0	0
Cc1cc(SCC(=O)NC(=O)c2cccn2C)nc2ccccc12	-4	38	-39	·	-2
CC(=O)c1ccc(NC(=O)Nc2ccccc2)cc1	-7	11	3	-1	-7
Cc1ccc(NC(=S)Nc2ccc(C(C)C)cc2)cc1S(=O)(=O)N1CCCCCC1	-32	11	-60	-7	-15
CC(C)(C)CC(=O)O/N=C(\N)c1ccccn1	6	-6	85*	-6	6
O=C(COC(=O)CSc1ccc2ccccc2c1Br)NC1CC1	1	12	5	0	8
CC1=C([N+](=O)[O-])C(c2ccccc2C(F)(F)F)NC(=O)N1C (stereo not drawn)	-14	-12	-16	·	-3
CCCC(=O)Nc1c(-c2ccccc2)c(=O)c(C)nn1-c1ccc(C)cc1	-14	-15	-32	·	-5
Cn1c(C(=O)NCc2ccccc2)cc2oc3ccccc3c21	31*	-8	-22	4	-8
